# Screens from PubChem BioAssay.
# Shown are actives, neighbours in structure and some others; about 4% of the full set was active somewhere.
# Cl transport mod: modulates chloride dependent transport by human KCC2. hit rate 2.2% among 190,000. Q9H2X9. B-score of Tl+ flux slope (higher = more flux/activation; lower = inhibition) at 10 µM. KCC2 cells, thallium flux FluoZin-2 fluorescence;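 active = thallium flux slope and its plate-corrected score both differing from the plate sample mean at a set confidence after two filtering rounds, in either direction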;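 also: slope of fluorescence scaled to starting intensity during 10 to 20 s after thallium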
# HSV augment: HSV replication enhancement; hit rate 0.005% among 220,000; maximum fold increase; AID 1956; HSV replication augmentation in cells, fold increase; in the data active = maximum fold increase above about 1.5; inconclusive = no clear call, values can overlap the other calls; tested in PC3 cells
# ROMK mod: human ROMK K+ channel modulation, primary screen | P48048 | Tet-inducible ROMK, thallium flux fluorescence; actives lie on both sides | B-score at 10 µM | hit rate 2% among 130,000;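 active = signal ratio slope over the read window, or its plate-corrected B-score, at least 3 SD from the plate mean, either direction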;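 also: B-score of the F/F0 ratio slope over 7 to 12 s after thallium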
# Target sequence (P48048 whole entry, looked up): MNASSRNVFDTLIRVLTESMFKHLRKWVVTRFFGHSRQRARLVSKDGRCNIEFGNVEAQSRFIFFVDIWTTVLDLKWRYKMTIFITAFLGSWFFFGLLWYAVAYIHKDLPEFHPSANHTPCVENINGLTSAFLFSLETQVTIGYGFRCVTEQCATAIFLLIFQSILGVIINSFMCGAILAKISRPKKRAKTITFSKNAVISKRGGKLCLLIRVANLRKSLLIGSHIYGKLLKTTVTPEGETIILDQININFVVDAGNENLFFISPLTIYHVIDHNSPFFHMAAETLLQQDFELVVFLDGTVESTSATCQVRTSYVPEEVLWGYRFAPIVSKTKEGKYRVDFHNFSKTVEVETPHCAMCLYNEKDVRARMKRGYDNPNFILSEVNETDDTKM
# Measles CPE: protection of cells from measles virus; protection (pct of control), % at 4 µM; hit rate 1.5% among 140,000; AID 841; Measles virus-infected cells, CPE protection, absorbance; in the data active = protection mostly above about 24%, no sharp cut-off; inactive = mostly below about 26%
# Arbovirus inh: arbovirus infection inhibition; arbovirus infection cell-based antiviral screen; inhibition, % at 10 µM; hit rate 0.37% among 200,000; in the data active = inhibition above about 30%
# ROMK retest: confirmation of human ROMK potassium channel modulators | shares compounds with ROMK mod | ROMK thallium flux, fluorescence ratio; stronger effect = lower value | normalized thallium flux (F/F0 slope) at 10 µM | hit rate 54% among 3,000 | AID 1917;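 active = Flux at 10 µM at least 3 SD below or above vehicle control mean in one or both replicates; inconclusive = no clear call, values can overlap the other calls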
# An asterisk follows results filed as active; i = inactive; ? = inconclusive; nt = not tested or not shown.
SMILES,Cl transport mod,HSV augment,ROMK mod,Measles CPE,Arbovirus inh,ROMK retest
CCOC(=O)CN1C=C(c2ccc3ccccc3n2)C(C[N+](=O)[O-])c2ccccc21 (stereo unspecified),-1.9,?,-3.8*,8,1,0.049*
OC(C#CCCN1CCCCC1)(c1ccccc1)C1CCCCC1 (stereo unspecified),0.52,i,nt,nt,nt,0.062*
Cc1ccc(CNC(=O)CCCCCNc2nc(=S)[nH]c3ccccc23)cc1,0.39,i,-0.53,nt,2,nt
COc1ccc(OC)c(C2=NOC(C(=O)NCc3ccco3)C2)c1 (stereo unspecified),0.055,i,3.5*,7,-23,0.079
O=C1N=C2SCCN2/C1=C\c1ccc(Cl)cc1,-0.5,i,-7.6*,7,2,0.047*
CC(C)C(NC(=O)c1ccc2c(c1)OCO2)C(=O)N/N=C/c1cccs1 (stereo unspecified),0.95,i,-0.73,8,2,nt
OCCC1CN(Cc2nc(-c3ccc(F)cc3)cs2)CCN1CCc1ccccc1 (stereo unspecified),-2.8,i,-3.9*,nt,4,0.054*
CCOc1ccc(-n2c(=O)c3sccc3n(CC(=O)NCCc3ccc(OC)c(OC)c3)c2=O)cc1,-0.37,i,-1.1,nt,5,nt
CC1(C)CCc2cc(-c3ccnc(=S)[nH]3)ccc2O1,nt,i,nt,nt,nt,0.084
Fc1ccc(-c2noc(-c3ccc4c(c3)CCO4)n2)cc1,-0.78,i,nt,nt,nt,nt
COc1cc(OC)cc(C(=O)N[C@H](C(=O)Nc2nc(-c3ccc(F)c(F)c3)cs2)C(C)C)c1,0.14,i,-0.23,nt,3,nt
CCN(CC)c1ccc2cc(C(N)=O)c(=O)oc2c1,-0.93,i,nt,6,2,nt
CCOc1ccc(NC(=O)C2CC=CCC2C(=O)O)cc1 (stereo unspecified),nt,i,nt,3,2,0.084
CCOC(=O)C1(CCOC)CCN(Cc2nc(C(C)C)cs2)CC1,0.12,i,-0.11,nt,-2,nt
CCOc1ccccc1NC(=O)c1cc(SC)ccc1Cl,-0.51,nt,-0.91,nt,-9,nt
C=CCNC(=O)/C(C#N)=C/c1ccc(SC)cc1,0.36,i,-4.5*,nt,2,0.053*
Cc1ccccc1C(=O)NC(=S)Nc1ccccc1C(=O)O,-0.51,i,-0.033,nt,9,nt
Cc1ccccc1CSc1nnc(-c2ccco2)n1Cc1ccco1,nt,i,-2.2,1,11,nt
O=C(NCc1cccnc1)/C(=C/c1ccc(-c2cccc(Cl)c2)o1)S(=O)(=O)c1ccccc1,0.021,i,-5.3*,3,-46,0.051*
O=C(Nc1ccc(Br)cc1)Nc1ccccc1Cl,1.4,i,nt,nt,nt,nt
C=CCOC(=O)C1=C(C)OC(N)=C(C#N)C1c1ccc2c(c1)OCO2 (stereo unspecified),-2.1,i,-3.2*,11,-5,0.085*
N#C/C(=C/c1ccc(N2CCCCC2)o1)C(=O)Nc1ccc(Cl)cc1,nt,?,nt,16,3,0.048*
CN(C)C(CNc1ncnc2sccc12)c1cccs1 (stereo unspecified),1.1,i,-1.7,nt,-3,nt
CCOC(=O)C1(Cc2cccc(Cl)c2)CCCN(C(=O)c2cccc(C)n2)C1 (stereo unspecified),0.011,i,nt,nt,17,nt
CCOC(=O)C1(CCCc2ccccc2)CCN(C(=O)C2=C(C)OCCO2)CC1,-4.5,i,-1.1,nt,1,nt
SMILES,Cl transport mod,HSV augment,ROMK mod,Measles CPE,Arbovirus inh,ROMK retest
Cc1cccc(OCC(=O)Nc2cccc(C(=O)NCC(C)C)c2)c1,-0.46,i,-0.31,31,-2,nt
Cc1cccc(NC(=O)c2ccc(CN3CCN(Cc4ccccc4)CC3)cc2)c1,-0.58,i,-2.1*,nt,-6,?
CC(C)(C)c1ccc(NC(=S)NCc2cccnc2)cc1,1.7,i,-1.5*,nt,nt,0.073
O=C(c1ccc(CNc2c(N3CCCC3)c(=O)c2=O)cc1)N1CCN(C2CCCCC2)CC1,1.2,nt,3.7*,1,8,0.085
CCC1CCCCN1C(=O)c1sc2nc(C)nc(N(CC)CC)c2c1C (stereo unspecified),0.075,i,-3.7*,nt,-9,0.058*
CCOC(=O)Cc1nnc(NC(=O)CSc2nc3ccccc3[nH]2)s1,nt,i,nt,nt,nt,nt
CCOc1cc(/C=C\[N+](=O)[O-])ccc1OCC(=O)N1CCOCC1,1.7,i,-5.6*,nt,-33,0.056*
O=C(c1cccc([N+](=O)[O-])c1)c1ccccn1,0.074,i,nt,nt,nt,?
Cc1cc(N)n(-c2ncnc3scc(-c4ccccc4)c23)n1,1.9,nt,1.6*,5,0,0.08
